From PubChem BioAssay AID2551 (National Center for Advancing Translational Sciences (NCATS), 2010)
The campaign covered roughly 310,000 compounds. About 17,000 (5.5%) were called active. Another 11% or so got no clear call; they are omitted. The list comes from a sample in which actives are over-represented; it also holds similar structures and randomly drawn compounds. Unmarked numbers belong to inactive results. The call rests on the fitted dose curve; in most records, active means well fitted inhibition curve with a large enough effect; inconclusive means small, poorly fitted or top-dose-only effect, or effect the other way; inactive means no such curve, though single readings can be large or run the other way.

Target: Nuclear receptor ROR-gamma (Mus musculus) (UniProt P51450)
Experiment: qHTS for inhibitors of ROR gamma transcriptional activity; further: nearly all actives have a fitted effect of over 60% in size
Conditions: Drosophila S2 Gal4-RORgamma UAS-luciferase reporter, 20 h; series mostly up to 53.6 µM; activity change, negative = inhibition: at the top concentration
In short: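 Stable Schneider cell line, Gal4 DNA-binding domain fused to ROR gamma, UAS-luciferase. Cmpd 1 hr RT → CuSO4 700 uM final → 20 hr RT → luciferase reagent 10 min → luminescence.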
On the % scale 0 is the no-effect control and ±100 the full control effect; potency means the concentration at half of the fitted maximal effect.

Chain of Nuclear receptor ROR-gamma (Mus musculus) (P51450 whole entry, looked up): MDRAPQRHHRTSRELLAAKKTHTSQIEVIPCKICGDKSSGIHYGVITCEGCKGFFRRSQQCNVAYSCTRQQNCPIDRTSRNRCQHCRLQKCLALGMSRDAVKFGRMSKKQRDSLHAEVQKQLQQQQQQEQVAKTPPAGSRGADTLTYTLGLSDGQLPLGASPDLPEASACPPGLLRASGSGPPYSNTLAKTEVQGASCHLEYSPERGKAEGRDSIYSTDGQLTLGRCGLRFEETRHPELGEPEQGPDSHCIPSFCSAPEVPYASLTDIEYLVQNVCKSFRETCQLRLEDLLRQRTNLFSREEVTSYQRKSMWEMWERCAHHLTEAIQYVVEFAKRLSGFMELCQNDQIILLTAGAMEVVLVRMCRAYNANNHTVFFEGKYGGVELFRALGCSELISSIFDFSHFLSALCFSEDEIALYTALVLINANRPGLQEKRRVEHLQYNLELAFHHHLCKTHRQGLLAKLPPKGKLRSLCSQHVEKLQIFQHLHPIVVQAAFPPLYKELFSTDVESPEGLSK

SMILES | activity change, negative = inhibition [%] | Potency
Cc1cccc(NC(=S)N2CCC(c3nc4ccccc4s3)CC2)c1 |  | 12.6 µM (active)
C=CCN1CN(S(=O)(=O)c2ccc(OC)cc2)c2nc3ccccc3nc21 | 14.6 | 
CCCn1c(=O)c(C(=O)Nc2cc(C)ccn2)c(O)c2ccccc21 | 5.16 | 
COc1cc(SC)ccc1C(=O)Nc1cc(C)ccn1 |  | 6.31 µM (active)
COc1cccc(-n2c(=S)[nH]c3c(oc4ccccc43)c2=O)c1 |  | 7.08 µM (active)
CCC1S/C(=N/N=C/c2ccco2)NC1=O (stereo not drawn) |  | 1.26 µM (active)
O=C(NC(Nc1nc2ccc([N+](=O)[O-])cc2s1)(C(F)(F)F)C(F)(F)F)c1ccccc1 |  | 6.31 µM (active)
COCCCNc1nc2c(-c3cccc(C)c3)nnn2c2ccc(Cl)cc12 | -39.1 | 
CCC(=O)N1CCN(c2ccccc2NC(=O)COc2cccc(C)c2C)CC1 | -2.84 | 
COc1ccc(CCNC(=O)c2c(C)nn(-c3ccccc3)c2Cl)cc1 | 24.7 | 
O=C(NCCc1c[nH]c2ccccc12)c1cccc(Br)c1 | -2.38 | 
CC(CC(=O)Nc1ccc(F)cc1F)S(=O)(=O)c1ccc2c(c1)NC(=O)CO2 (stereo not drawn) | 18.2 | 
CC(=O)Nc1ccc(Oc2ccc3c(c2)C(=O)NC3=O)cc1 | 20.2 | 
O=C(Nc1ccc(C(=O)O)cc1)/C(=C\c1ccccc1)NC(=O)c1ccc(Br)cc1 | 9.49 | 
N#Cc1ccccc1NC(=O)c1ccc2c(c1)OCO2 | -0.235 | 
CC(C)(C)c1ccc(CN2C(=O)c3ccccc3S2(=O)=O)cc1 | 22.5 | 
CCOC(=O)c1c(NC(=O)CSc2nnc(C)c(=O)[nH]2)sc2c1CCC2 | -24.2 | 
O=C(Nc1ccc(N2CCCC2=O)cc1)c1cncc(Br)c1 | -16.2 | 
Cc1noc(C)c1C(=O)NCCc1ccc(S(N)(=O)=O)cc1 | 6.01 | 
Cc1nn(-c2ccccc2)c2c1c(C)c(CCC(=O)NCC1CCCO1)c(=O)n2C (stereo not drawn) | -11.4 | 
COc1cc(/C=C2/C(=O)ON=C2C)ccc1OCc1ccccc1F |  | 10 µM (active)
CCCCN(CC)C(=O)C1CCCN(S(=O)(=O)c2cccc3nsnc23)C1 (stereo not drawn) | 3.5 | 
COc1ccc2c(c1)OC(O)(C(F)(F)C(F)F)CC2=O (stereo not drawn) |  | 12.6 µM (active)
O=[N+]([O-])c1ccccc1/C=N/n1c(COc2ccccc2)n[nH]c1=S | -17.4 | 
O=C(Nc1ccc(-c2cscn2)cc1)C1CCCN(Cc2ccc(CO)o2)C1 (stereo not drawn) | 5.13 | 
COc1ccc(NC(=O)C/C(C)=N/NC(=O)c2cnccn2)cc1Cl | 20.1 | 
CC(C)(C)OC(=O)CNC(=O)c1[nH]cnc1C(=O)N[C@@H](Cc1ccccc1)C(=O)OCc1ccccc1 | 20 | 

SMILES | activity change, negative = inhibition [%] | Potency
O=C(c1cccc(Cl)c1)N1CCN(Cc2ccccc2)CC1 | 5.8 | 
CCOC(=O)C1CCN(C(=O)CN2C(=O)c3cccnc3Oc3ccc(C)cc32)CC1 | -7.07 | 
CNC[C@H](CC1CCCCC1)NC[C@H](NCCC1CCCC1)[C@H](C)O | -39.4 | 
CCn1c(CNC(=O)c2cc(OC)c(OC)c(OC)c2)cc2cc(C)ccc21 | 31.6 | 
Cc1ccc(-c2nc(-c3ccncc3)no2)c(C)c1 | -32.9 | 
C=CCC1=C/C(=C\c2c(N)n3nc(CC(=O)N4CCOCC4)sc3nc2=O)C=C(OC)C1=O | 20.9 | 
COc1ccc(-c2nnc(SCC(=O)NC3CCCCC3)o2)cc1OC | -18.5 | 
COc1ccc(CCNC(=O)CCCCCNC(=O)N2CCn3c2nc2ccccc23)cc1OC | 4.74 | 
O=C1c2ccccc2NC(c2ccccc2O)N1NS(=O)(=O)c1ccccc1 (stereo not drawn) | -4.74 | 
CN1CCN(c2ccc(NC(=O)c3ccc4c(c3)[nH]c(=O)n4Cc3ccc(F)cc3)cc2)CC1 | 16.3 | 
O=C(/C=C/c1ccco1)NC(=S)N1CCCCC1 |  | 3.98 µM (active)
O=S(=O)(NC1CCCC1)c1ccc(-n2cnnn2)cc1 | -26.9 | 
CCC(C(=O)NCCC(C)C)N(Cc1ccccc1Cl)C(=O)c1snc(C(N)=O)c1N (stereo not drawn) | 9.6 | 
COC(=O)c1cn(-c2ccccc2)nc1-c1cccnc1 | -14.8 | 
CCCCn1c(SCC(=O)N2CCOCC2)nc2c1c(=O)n(C)c(=O)n2C | 8.39 | 
COCCNC(=O)CSc1nc2sccc2c(=O)n1-c1ccccc1 | 35.1 | 
C/C(=N\NC(=S)NC(C)C)c1ccc(C(C)(C)C)cc1 |  | 1 µM (active)
COc1cccc2c(C)c(C(=O)O)[nH]c12 |  | 2 µM (active)
N#Cc1ccccc1NC(=O)COc1c(Br)cc(Br)c2cccnc12 |  | 12.6 µM (active)
Cc1ccccc1CN1CCNC(=O)C1CC(=O)NCCC1=CCCCC1 (stereo not drawn) | 6.29 | 
O=C(NN=C1CCC(=NNC(=O)c2cccnc2)CC1)c1cccnc1 | -37.9 | 
COCCN1C(=O)C(=O)/C(=C(/O)c2ccc(S(=O)(=O)N3CCOCC3)cc2)C1c1ccc(OC)c(OC)c1 (stereo not drawn) | 1.24 | 
O=C(COC(=O)c1ccccc1)Nc1ccccc1Sc1ccccc1 | -2.28 | 
CN1CCN(Cc2nc3cc(NC(=O)COc4ccc([N+](=O)[O-])cc4)ccc3n2C)CC1 | -7.74 | 
COc1ccc(N(CC(=O)NCC2CCCO2)C(=O)CCC(=O)Nc2nccs2)c(OC)c1 (stereo not drawn) | 6.64 | 
O=C(Nc1sc2c(c1C(=O)O)CCC2)c1ccccc1F | 19.6 | 
